# Assay results taken from the supplement of paper PMC8728848.
# The entries come from a sample that favours the strongest signals as a whole.
# B1: EUL D1A first (Oryza sativa) (protein)
# chain: MFGFGHHHNQAPAAPSDPNQIFKIFCRANENYCLTVRDSAVVLAPVNPKDEHQHWFKDMRFSTKVKDGEGMPAFALVNKATGLAVKHSLGQSHPVKLVPFNPEYEDASVLWTESKDVGKGFRCIRMVNNTRLNLDAFHGDKDHGGVRDGTTVVLWEWCKGDNQSWKILPWGPEAHSSSPGAATILEQKLISEEDLNSAVDHHHHHH
# Tests used:
# Assay in all cases: glycan array binding signal (z-score within array); higher = stronger binding
# Conditions in all cases: glycan notation: IUPAC condensed, linker removed
# [1] = molecular target: GalNAc(a1-3)GalNAc(b1-3)Gal(a1-4)Gal(b1-4)Glc
# How it was run: (§1)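 Negative Z-scores can be read as non-binding. The Z-score is calculated within each array and then averaged across arrays of one protein sequence at different concentrations or buffers and across linkers. Arrays, 3228 in all, were curated from the Consortium for Functional Glycomics database and kept only where the protein sequence was available.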
# [2] = molecular target: GalNAc(b1-3)Gal(a1-6)Gal(b1-4)Glc
# How it was run: as §1
# GalNAc(b1-4)GlcNAc6S = molecular target: GalNAc(b1-4)GlcNAc6S
# How it was run: as §1
# GalNAc3S(b1-4)GlcNAc3S = molecular target: GalNAc3S(b1-4)GlcNAc3S
# How it was run: as §1
# GalNAc4S6S(b1-4)GlcNAc = molecular target: GalNAc4S6S(b1-4)GlcNAc
# How it was run: as §1
# [3] = molecular target: GlcNAc(b1-2)Man(a1-3)[GlcNAc(b1-2)Man(a1-6)]Man(b1-4)GlcNAc(b1-4)[Fuc(a1-6)]GlcNAc
# How it was run: as §1
# [4] = molecular target: GlcNAc(b1-3)Gal(b1-4)GlcNAc(b1-2)[GlcNAc(b1-3)Gal(b1-4)GlcNAc(b1-6)]Man(a1-6)[GlcNAc(b1-3)Gal(b1-4)GlcNAc(b1-2)Man(a1-3)]Man(b1-4)GlcNAc(b1-4)GlcNAc
# How it was run: as §1
# [5] = molecular target: GlcNAc(b1-3)Gal(b1-4)GlcNAc(b1-3)Gal(b1-4)GlcNAc(b1-3)Gal(b1-4)GlcNAc(b1-3)Gal(b1-4)GlcNAc(b1-2)Man(a1-3)[GlcNAc(b1-3)Gal(b1-4)GlcNAc(b1-3)Gal(b1-4)GlcNAc(b1-3)Gal(b1-4)GlcNAc(b1-3)Gal(b1-4)GlcNAc(b1-2)Man(a1-6)]Man(b1-4)GlcNAc(b1-4)[Fuc(a1-6)]GlcNAc
# How it was run: as §1
# [6] = molecular target: GlcNAc(b1-3)[GlcNAc(b1-6)]Gal(b1-4)GlcNAc
# How it was run: as §1
# [7] = molecular target: GlcNAc(b1-4)GlcNAc(b1-4)GlcNAc(b1-4)GlcNAc(b1-4)GlcNAc(b1-4)GlcNAc
# How it was run: as §1
# Man(a1-2)Man(a1-3)Man = molecular target: Man(a1-2)Man(a1-3)Man
# How it was run: as §1
# [8] = molecular target: Neu5Ac(a2-3)Gal(b1-3)GlcNAc(b1-3)Gal(b1-3)GlcNAc
# How it was run: as §1
# [9] = molecular target: Neu5Ac(a2-3)Gal(b1-3)[GlcNAc(b1-6)]GalNAc
# How it was run: as §1
# [10] = molecular target: Neu5Ac(a2-3)Gal(b1-4)GlcNAc(b1-3)Gal(b1-4)GlcNAc(b1-6)[Gal(b1-3)]GalNAc
# How it was run: as §1
# [11] = molecular target: Neu5Ac(a2-3)Gal(b1-4)GlcNAc(b1-3)Gal(b1-4)[Fuc(a1-3)]GlcNAc
# How it was run: as §1
# [12] = molecular target: Neu5Ac(a2-3)Gal(b1-4)GlcNAc(b1-6)[Gal(b1-3)]GalNAc
# How it was run: as §1
# [13] = molecular target: Neu5Ac(a2-3)Gal(b1-4)[Fuc(a1-3)]GlcNAc(b1-3)GalNAc
# How it was run: as §1
# [14] = molecular target: Neu5Ac(a2-3)[Neu5Ac(a2-6)]GalNAc
# How it was run: as §1
# [15] = molecular target: Neu5Ac(a2-6)Gal(b1-4)GlcNAc(b1-2)Man(a1-6)[Man(a1-3)]Man(b1-4)GlcNAc(b1-4)GlcNAc
# How it was run: as §1
# Neu5Gc(a2-3)Gal(b1-4)Glc = molecular target: Neu5Gc(a2-3)Gal(b1-4)Glc
# How it was run: as §1
# [16] = molecular target: Neu5Gc(a2-3)Gal(b1-4)GlcNAc
# How it was run: as §1
binder,measurement,setting,value
B1,glycan array binding signal (z-score),[1],-0.059
same,glycan array binding signal (z-score),[2],-2.32
same,glycan array binding signal (z-score),GalNAc(b1-4)GlcNAc6S,-0.411
same,glycan array binding signal (z-score),GalNAc3S(b1-4)GlcNAc3S,-0.185
same,glycan array binding signal (z-score),GalNAc4S6S(b1-4)GlcNAc,0.534
same,glycan array binding signal (z-score),[3],3.11
same,glycan array binding signal (z-score),[4],1.95
same,glycan array binding signal (z-score),[5],2.06
same,glycan array binding signal (z-score),[6],6.85
same,glycan array binding signal (z-score),[7],-0.541
same,glycan array binding signal (z-score),Man(a1-2)Man(a1-3)Man,0.615
same,glycan array binding signal (z-score),[8],0.506
same,glycan array binding signal (z-score),[9],0.405
same,glycan array binding signal (z-score),[10],0.24
same,glycan array binding signal (z-score),[11],-0.958
same,glycan array binding signal (z-score),[12],0.081
same,glycan array binding signal (z-score),[13],3.45
same,glycan array binding signal (z-score),[14],-0.451
same,glycan array binding signal (z-score),[15],-0.647
same,glycan array binding signal (z-score),Neu5Gc(a2-3)Gal(b1-4)Glc,-0.152
same,glycan array binding signal (z-score),[16],0.3
